In PubChem BioAssay AID624151 (Broad Institute, 2012):
The whole screen tested about 28,000 compounds, of which about 410 (1.5%) were called active. Only a selection was taken, and actives are over-represented in it overall. Unmarked numbers belong to inactive results. No stated cut-off is given here; in the data, active means activation above about 52%; inconclusive means no clear call, values can overlap the other calls; inactive means below that.

experiment: mutant p53 pathway re-activators, primary screen, cell-based, SW480, luciferase, single point, HTS (AID 624151); conditions: SW480 PUMA-promoter luciferase, p53 mutant reactivation; at 9.98 µM; stronger effect = higher value

SMILES	activation
CCCC#Cc1cnc2c(c1)C(=O)N([C@H](C)CO)C[C@H](C)[C@@H](CN(C)C(=O)c1cccnc1)O2	2.84%
COc1ccccc1NC(=O)CN(c1ccc(Br)c(C)c1)S(C)(=O)=O	7.45%
Cc1cc(=O)[nH]c(SCCCOc2ccccc2-c2ccccc2)n1	-15.4%
C[C@@H]1CN([C@H](C)CO)C(=O)c2c(c3ccccc3n2C)-c2ccccc2CO[C@@H]1CN(C)C(=O)Nc1ccccc1	10.9%
COc1cc(NC(=O)COc2cc(C)c(Br)c(C)c2)c(OC)cc1Cl	0.202%
CCc1ccccc1NC(=O)CSc1nnc(N)s1	10.1%
COCCNC(=O)C[C@@H]1C[C@@H]2c3cc(NC(=O)Nc4ccc(C(F)(F)F)cc4)ccc3O[C@@H]2[C@@H](CO)O1	11.3%
CC(C(=O)Nc1nccs1)C1SC(=O)NC1=O (stereo not drawn)	1.73%
CCOc1ccc(NC(=O)Cn2c(=O)n(-c3ccc(Cl)cc3)c(=O)c3c4c(sc32)CCC4)cc1	-5.81%
CS(=O)(=O)N(CC(=O)Nc1cc(C(F)(F)F)ccc1Cl)c1ccccc1Br	-13.9%
COc1cc(NC(=S)NCCN2CCOCC2)c(OC)cc1Cl	-5.79%
C[C@H](CO)N1C[C@H](C)[C@H](CN(C)C(=O)c2cnccn2)Oc2cc(C3=CCCC3)ccc2S1(=O)=O	3.46%
CC(Sc1ncn(-c2ccccc2)n1)C(=O)Nc1ccc(Cl)cc1 (stereo not drawn)	7.31%
CCc1ccccc1NC(=O)Cn1cnc2scc(-c3ccc(OC)cc3)c2c1=O	-10.3%
O=C(CN(C1CCCCC1)S(=O)(=O)c1ccc(Cl)cc1)Nc1ccccc1C(F)(F)F	3.31%
Cc1cc2oc(C(=O)Nc3sc4c(c3C(=O)NCc3ccco3)CCC4)c(C)c2cc1C	-5.36%
CCc1cc(C(=O)OC)c(NC(=S)Nc2ccc(OC)cc2[N+](=O)[O-])s1	62.7% (active)
COc1cc(Cl)c(C)cc1NC(=O)CN(C)S(=O)(=O)c1ccc2ccccc2c1	14.5%
C[C@H]1CN([C@@H](C)CO)C(=O)c2cc(C#CCN(C)C)cnc2O[C@H]1CN(C)C(=O)Cc1ccccc1	-0.24%
COc1ccc(NC(=O)N(C)C[C@H]2Oc3cc(-c4ccncc4)ccc3S(=O)(=O)N([C@H](C)CO)C[C@H]2C)cc1	-12.4%
CCCNC(=O)N(C)C[C@@H]1Oc2ncc(-c3cccc(C#N)c3)cc2C(=O)N([C@@H](C)CO)C[C@H]1C	0.271%

SMILES	activation
COc1ccc(OC)c2c1CC(C)(C)N=C2SC	-18.5%
CCn1c2ccccc2c2cc(NS(=O)(=O)c3ccccc3[N+](=O)[O-])ccc21	-0.615%
COc1ccc(NC(=O)CSc2nncc3ccccc23)c([N+](=O)[O-])c1	4.65%
Cc1cc2nc(-c3ccc(NC(=O)COc4ccccc4[N+](=O)[O-])cc3)oc2cc1C	68.1% (active)
CCOC(=O)c1c(NC(=O)C(C)Oc2ccc3c(C)cc(=O)oc3c2)sc2c1CCC2 (stereo not drawn)	18.5%
CC(=O)Nc1ccc(NC(=O)CSc2nnc3c4cc(Br)ccc4n(C)c3n2)cc1	-24.7%
COc1ccc(NC(=O)C(C)N2c3cccc4cccc(c34)S2(=O)=O)c(OC)c1 (stereo not drawn)	-6.27%
Cc1ccc(-c2nnc(SCC(=O)Nc3ccccc3OC(F)F)o2)cc1	102% (active)
COc1ccc2c(c1)C(=O)CC(c1ccccc1)O2 (stereo not drawn)	60.3% (active)
CC(C)(C)c1ccc(OCC(=O)NCc2ccccn2)c(Br)c1	94.5% (active)
COc1ccc(C#Cc2cnc3c(c2)C(=O)N([C@H](C)CO)C[C@H](C)[C@@H](CN(C)C)O3)cc1	0.282%
Cc1ccnc(NC(c2cccc([N+](=O)[O-])c2)c2ccc3ccc(C)nc3c2O)c1 (stereo not drawn)	-13.9%
Cc1cc([N+](=O)[O-])nn1CC(=O)NC(C)C	-1.03%
CC(C)(C)c1ccc(OCC(=O)Nc2cccc(NC(=O)c3ccccc3)c2)cc1	39.6%
COc1ccccc1NC(=O)C1=C(C)Nc2nnnn2C1c1ccccc1OCc1ccccc1 (stereo not drawn)	11.3%
O=C(CS(=O)(=O)c1ccccc1)Nc1ccc2c(c1)OCCO2	61.6% (active)
C/C=C/c1cnc2c(c1)C(=O)N([C@H](C)CO)C[C@H](C)[C@@H](CN(C)C(=O)c1cccc(F)c1)O2	0.956%
O=C(CS(=O)(=O)c1ccccc1)Nc1ccccc1O	7.6%
COCC#Cc1cnc2c(c1)C(=O)N([C@@H](C)CO)C[C@@H](C)[C@H](CN(C)C(=O)c1cnccn1)O2	2.72%
Cc1ccccc1-n1c(C)cc(/C=C2\NC(=O)NC2=O)c1C	22.9%
Cc1[nH]c2ccccc2c1C(=O)CSc1ccc2ccccc2n1	-16.4%

SMILES	activation
CC(C)c1cnc(NC(=O)Cc2ccccc2)s1	118% (active)
O=C(Nc1ccc(-c2nc3ccccc3o2)c(O)c1)c1ncn[nH]1	-35%
Cc1cc(C)c2oc(-c3cccc(NC(=O)COc4ccc(Br)cc4)c3C)nc2c1	-29.6%
COC(=O)c1c(NC(=S)Nc2ccc(OC)cc2[N+](=O)[O-])sc2c1CCC(C)C2 (stereo not drawn)	4.27%
O=C(CSc1nnc(-c2ccccc2)n1-c1ccccc1)c1cccc([N+](=O)[O-])c1	-1.58%
Cc1ccc2nc(-c3ccncc3)cc(C(=O)NCc3ccccn3)c2c1	-3.82%
O=C(CS(=O)(=O)Cc1ccccc1)Nc1cccnc1	-13.2%
C[C@H]1CN([C@@H](C)CO)C(=O)c2cc(-c3ccc(C#N)cc3)cnc2O[C@@H]1CN(C)Cc1ccncc1	-0.372%
COc1ccccc1-c1cnc2c(c1)C(=O)N([C@@H](C)CO)C[C@@H](C)[C@@H](CN(C)C(=O)c1cccnc1)O2	2.65%
CCCC#Cc1cnc2c(c1)C(=O)N([C@H](C)CO)C[C@@H](C)[C@@H](CN(C)C(=O)Nc1ccccc1OC)O2	-6.47%
CCn1cc(CNC(=S)Nc2cc(OC)ccc2OC)cn1	-10.5%
COc1cc(CO)cc(Cl)c1OCc1cccc([N+](=O)[O-])c1	0.353%
CCn1c(SCC(=O)Nc2cc(Cl)c(Cl)cc2Cl)nnc1-c1ccccc1Cl	-3.77%
O=C(C[C@H]1C[C@H]2c3cc(NC(=O)Nc4ccccc4F)ccc3O[C@H]2[C@H](CO)O1)NCc1ccccn1	3.57%
N#Cc1cc2c(nc1SCC(=O)Nc1ccccc1C(F)(F)F)CCCCC2	25.5%
COCC#Cc1ccc2c(c1)O[C@@H](CN(C)Cc1ccccn1)[C@@H](C)CN([C@@H](C)CO)S2(=O)=O	5.92%
C[C@@H]1CN([C@@H](C)CO)C(=O)c2cc(/C=C/c3ccccc3)cnc2O[C@H]1CN(C)C(=O)Nc1ccc(C(F)(F)F)cc1	-18.8%
Cc1cccc(N(CC(=O)Nc2cccc([N+](=O)[O-])c2)S(C)(=O)=O)c1C	-1.11%
Cc1nc(SCC(=O)Nc2ccc(C(=O)O)cc2)[nH]c(=O)c1C	-11.8%
Cc1sc2ncnc(SCC(=O)Nc3ccccc3)c2c1-c1ccccc1	-11.3%
CCCC#Cc1cnc2c(c1)C(=O)N([C@H](C)CO)C[C@H](C)[C@H](CN(C)S(=O)(=O)c1cn(C)cn1)O2	5.56%
